This is a sample that favours compounds with a hit; in the whole collection about 1.2% have one here.
RGS16-Gao – modulators of RGS16 binding to Galphao, primary screen, biochemical, human proteins, multiplexed bead flow cytometry; actives 0.38% (n = 220,000); bead-based flow cytometry RGS16-Galphao binding, fluorescence; actives lie on both sides; Regulator of G-protein signaling 16 (Homo sapiens) + Guanine nucleotide-binding protein …; binding response (% of control), % at 10 µM; AID 1441, 2008;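 note: Galphao activated by GDP with aluminum fluoride before binding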
Target sequence (O15492 whole entry, looked up): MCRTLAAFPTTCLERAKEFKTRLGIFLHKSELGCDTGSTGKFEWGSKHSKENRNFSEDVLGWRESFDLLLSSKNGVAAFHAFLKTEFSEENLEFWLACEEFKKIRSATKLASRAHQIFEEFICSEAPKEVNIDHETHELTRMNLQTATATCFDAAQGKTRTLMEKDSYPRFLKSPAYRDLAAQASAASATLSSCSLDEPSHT
Target sequence (P09471 whole entry, looked up): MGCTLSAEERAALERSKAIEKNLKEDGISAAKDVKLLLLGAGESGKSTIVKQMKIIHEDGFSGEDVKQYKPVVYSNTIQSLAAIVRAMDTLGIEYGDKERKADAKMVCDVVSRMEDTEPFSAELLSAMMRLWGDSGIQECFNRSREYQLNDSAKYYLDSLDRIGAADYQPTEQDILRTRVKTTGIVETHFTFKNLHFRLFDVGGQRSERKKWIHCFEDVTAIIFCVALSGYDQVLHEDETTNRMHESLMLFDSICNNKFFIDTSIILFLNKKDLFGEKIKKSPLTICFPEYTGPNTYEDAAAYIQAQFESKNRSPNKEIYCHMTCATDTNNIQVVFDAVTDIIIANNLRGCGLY
RGS7-Gao reg – RGS7-Galphao binding modulators, primary screen, biochemical, multiplexed bead flow cytometry | Guanine nucleotide-binding protein G(o) subunit alpha (Homo sapiens), P09471 | actives lie on both sides | binding response (% of control), % at 10 µM | actives 0.35% (n = 220,000) | AID 1439, 2008; in the data active = binding response below about 49% or above about 150%; inconclusive = no clear call, values can overlap the other calls; inactive = in between;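 note: fluorescent Galphao held in activated GDP-AlF4 state binding bead-coupled RGS7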
Target sequence (P09471 whole entry, looked up): as above
RGS4-Gao reg – modulators of RGS4 binding to Galphao, primary screen, biochemical, multiplexed bead flow cytometry; actives lie on both sides; binding response (% of control), % at 10 µM; actives 0.33% (n = 220,000); AID 1415, 2008; in the data active = binding response below about 49% or above about 150%; inactive = in between;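 note: fluorescent Galphao activated with aluminum fluoride binding bead-coupled RGS4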
Avidin fluor – green autofluorescence of compounds with avidin beads – biophysical, 488/530 nm, flow cytometry, artefact control, profiling panel; compound fluorescence 488/530 nm; hits give high values; fluorescence (KMESF) at 10 µM; AID 1775, 2009; actives 0.38% (n = 220,000); in the data active = fluorescence above about 47
GSH bead fluor – compound fluorescence on glutathione beads, profiling panel, artefact control, biophysical, 488/530 nm, flow cytometry. GSH beads flow cytometry, compound fluorescence 488/530 nm; hits give high values. fluorescence (KMESF) at 10 µM. actives 0.25% (n = 190,000); in the data active = fluorescence above about 89;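 note: glutathione beads carrying GST-tagged Bcl family fusion proteins plus one bare bead set; values are compound well signal with DMSO vehicle wells as background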
RGS8-Gao reg – RGS8-Galphao binding modulators, primary screen, biochemical, multiplexed bead flow cytometry. AID 1423, 2008. actives lie on both sides. Guanine nucleotide-binding protein G(o) subunit alpha (Homo sapiens), P09471. actives 0.34% (n = 220,000). response (percent of control binding), % at 10 µM; in the data active = response below about 60% or above about 140%; inactive = in between;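 note: Galphao activated as the GDP aluminium fluoride complex binding bead-coupled RGS8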
RGS-Gao – modulators of RGS–Galpha-o binding, primary screen, biochemical, multiplexed beads, flow cytometry, RGS4/7/8/16/19. multiplexed bead flow cytometry. shares compounds with RGS16-Gao. actives 99% (n = 1,600). RGS4–Galpha-o binding response, % at 10 µM;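 note: fluorescently labeled Galpha-o bound to GDP with aluminium fluoride binding biotinylated RGS beads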
Biotin-avidin – disruption of biotin probe capture by avidin, counter-screen for RGS protein interaction modulators, biochemical, flow cytometry, bead-based; 1,700 tested, under 10 active; streptavidin beads, fluorescein-biotin binding; shares compounds with RGS16-Gao; inhibition, % at 10 µM;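 active = inhibition above 50%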;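 note: median green fluorescence of gated singlet beads compared with DMSO control wells; 0% = DMSO wells and 100% = complete loss of bead fluorescence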
RGS8-Gao single – RGS8-Galphao binding modulators, confirmation, biochemical, multiplexed bead flow cytometry, single concentration; shares compounds with RGS16-Gao; binding response (% of control), % at 10 µM; bead-based flow cytometry RGS8-Galphao binding, fluorescence; actives lie on both sides; actives 3% (n = 1,700); AID 1836, 2009; in the data active = binding response below about 72% or above about 130%; inactive = in between;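 note: Galphao activated as GDP AlF4 complex before binding bead RGS8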
RGS7-Gao confirm – RGS7-Galphao binding modulators, confirmation, biochemical, multiplexed bead flow cytometry, single concentration; shares compounds with RGS16-Gao; bead-based flow cytometry RGS7-Galphao binding; actives lie on both sides; response (percent of control binding), % at 10 µM; actives 7.8% (n = 1,700); in the data active = response below about 75% or above about 130%; inactive = in between;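 note: fluorescent Galphao activated with GDP and aluminum fluoride binding bead-coupled RGS7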
RGS16-Gao conf – modulators of RGS16-Galphao protein binding, confirmation, biochemical, single concentration, multiplexed bead flow cytometry | shares compounds with RGS16-Gao | bead-based flow cytometry; actives lie on both sides | response (% of control binding), % at 10 µM | actives 4% (n = 1,700); in the data active = response below about 74% or above about 130%; inactive = in between;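 note: Galphao activated as the GDP aluminium fluoride complex binding bead-coupled RGS16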
RGS4-Gao confirm – modulators of RGS4-Galphao protein binding, confirmation, biochemical, single concentration, multiplexed bead flow cytometry; actives 4% (n = 1,700); binding response (% of control), % at 10 µM; shares compounds with RGS16-Gao; actives lie on both sides; AID 1840, 2009; in the data active = binding response below about 74% or above about 130%; inactive = in between
RGS19-Gao single – regulators of RGS19-Galphao binding, confirmation, biochemical, single point, multiplexed bead flow cytometry | shares compounds with RGS16-Gao | bead-based flow cytometry RGS19-Galphao binding; actives lie on both sides | response (percent of control binding), % at 10 µM | actives 5% (n = 1,700) | AID 1841, 2009; in the data active = response below about 50% or above about 160%; inactive = in between;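 note: 100% = no compound control and 0% = blank background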
* hit, by the source's call; i = inactive; ? = inconclusive; / = not tested or not shown; [ ] = dose if it differs, or a comment. Unless noted, the rule behind the calls is not given here.

SMILES | RGS16-Gao | RGS7-Gao reg | RGS4-Gao reg | Avidin fluor | GSH bead fluor | RGS8-Gao reg | RGS-Gao | Biotin-avidin | RGS8-Gao single | RGS7-Gao confirm | RGS16-Gao conf | RGS4-Gao confirm | RGS19-Gao single
O=C(Cc1ccc(Cl)cc1)Oc1cccc2cccnc12 | 22* | 82 | 79 | 6 | 24 | 66 | 79* | 0 | 98 | 96 | 97 | 99 | 84
CCc1ccccc1NCC(=O)Nc1ccc(Cl)c(C(F)(F)F)c1 | 20* | 92 | 94 | 7 | 6 | 76 | 94* | -3 | 114 | 101 | 114 | 103 | 96
O=C1C(C=NCc2ccco2)=C(O)c2ccccc21 | -57* | 93 | 90 | 8 | 9 | 87 | 90* | 1 | 98 | 93 | 96 | 97 | 99
Cc1ncsc1CCOC(=O)C1C2CC3CC(C2)CC1C3 (stereo unspecified) | 22* | 94 | 92 | 1 | 9 | 73 | 92* | 2 | 100 | 95 | 94 | 93 | 105
COc1ccccc1NC(=O)CN1CCN(CC(=O)Nc2ccc3c(c2)OCO3)CC1 | 348 | 112 | 119 | 4 | 57 | 142*[activator] | 119* | / | / | / | / | / | /
NNC(=O)CN1CCN(c2ncc(C(F)(F)F)cc2Cl)CC1 | 102 | 100 | 101 | 23 | 12 | 102 | / | / | / | / | / | / | /
Cc1ccc(Cn2nnc3c(=O)[nH]c(C4CCCN(S(=O)(=O)c5ccccc5)C4)nc32)cc1 (stereo unspecified) | -107* | 80 | 73 | 9 | 19 | 73 | 73* | 0 | 105 | 99 | 107 | 105 | 109
COc1ccccc1NC(=O)CN1C(=O)NC2(CCCCCCC2)C1=O | 101 | 100 | 98 | 10 | 13 | 99 | / | / | / | / | / | / | /
Cn1c(=O)n(Cc2ccc(Cl)cc2)c(=O)c2c1nc1n2CCN1Cc1ccco1 | 104 | 100 | 101 | 8 | 3 | 99 | / | / | / | / | / | / | /
O=C(CN1CCCCC1)Nc1ccccc1-c1ccccc1 | i | 125 | 144 | 4 | 48 | 159*[activator] | 144* | -2 | 101 | 101 | 100 | 101 | 101
O=S1(=O)CC2N=C(N(Cc3c(F)cccc3Cl)c3ccccc3F)SC2C1 (stereo unspecified) | 11* | 12* | 19* | -2 | 20 | 17* | / | 1 | 102 | 98 | 104 | 102 | 98
COc1ccc(-n2c(COc3cccc4ccccc34)nnc2SCC(=O)NCc2ccco2)cc1 | 96 | 103 | 102 | 7 | 35 | 99 | / | / | / | / | / | / | /
Cc1ccc(NC(=O)CN2C(=O)S/C(=C\C(=O)Nc3ccc(Cl)cc3)C2=O)cc1 | 8.0* | 75 | 79 | 7 | 5 | 79 | 79* | 2 | 104 | 95 | 105 | 99 | 91
O=c1[nH]c(=O)n(Cc2ccccc2)c2c1C(C(F)(F)F)(C(F)(F)F)N=C(c1ccco1)N2 | 42 | 45* | 49* | 2 | 26 | 56* | / | -1 | 101 | 101 | 101 | 100 | 98
Cc1ccc2cc(CCNS(=O)(=O)c3ccc(F)cc3)c(=O)[nH]c2c1C | 50 | 46* | 55 | 4 | 19 | 60* | 55* | 0 | 99 | 93 | 97 | 97 | 102
COc1ccc2nc(SCC(=O)Nc3ccccc3C#N)[nH]c2c1 | 97 | 97 | 101 | 6 | 20 | 102 | / | / | / | / | / | / | /
COCCN(Cc1ccccc1)C(=O)c1c(C)nn(-c2ccccc2)c1C | 99 | 102 | 99 | 11 | 19 | 99 | / | / | / | / | / | / | /
CCOC(=O)Cn1nc(-c2ccc(Cl)cc2)cc1N | 103 | 100 | 102 | 10 | 6 | 101 | / | / | / | / | / | / | /
O=C1CCCC2=C1C(c1ccccc1O)C1=C(CCCC1=O)O2 | 259 | 110 | 113 | 7 | 6 | 141*[activator] | 113* | 0 | 100 | 102 | 102 | 101 | 96
CC(=O)C1C(c2ccc(Cl)cc2)c2c(noc2C)CC1(C)O (stereo unspecified) | 96 | ? | 101 | 6 | / | 100 | / | / | / | / | / | / | /
Cc1c(NC(=O)COC(=O)COc2ccc(Nc3ccccc3)cc2)c(=O)n(-c2ccccc2)n1C | 142 | 155*[activator] | 143 | 11 | 14 | 140*[activator] | 143* | / | / | / | / | / | /
CC1(C)CSC(=NCc2ccccc2)N1C(=O)c1cccc([N+](=O)[O-])c1 | 116 | 101 | 100 | 16 | 10 | 103 | / | / | / | / | / | / | /
COCCCNC(=O)COc1ccc(S(=O)(=O)NCc2ccccc2)cc1Cl | i | 275*[activator] | 314*[activator] | 2 | 16 | 407*[activator] | / | -1 | 99 | 77 | 94 | 89 | 57
CCN(CC)c1ccc(N2C(=O)/C(=C\c3cccs3)SC2=S)cc1 | / | / | / | / | 27 | / | / | 1 | 95 | 90 | 93 | 93 | 109
